Shiga toxin inh: A qHTS for Small Molecule Inhibitors of Shiga Toxin; AID 2315, 2010; inhibition, % at 38.7 µM; 9.2% of 290,000 active; Vero cells, Shiga toxin protein synthesis inhibition reporter; in the data active = inhibition mostly above about 28%, no sharp cut-off; inactive = mostly below about 43%
CHX counter: Cycloheximide Counterscreen for Small Molecule Inhibitors of Shiga Toxin; 12% of 300,000 active; cell reporter, cycloheximide protein synthesis inhibition counterscreen; AID 2314, 2010; max response, %; in the data active = max response mostly above about 13%, no sharp cut-off; inactive = mostly below about 14%; note: read at 38.3 µM for the half of the compounds with a filed dose
LmPK inh: qHTS Assay for Inhibitors of Leishmania Mexicana Pyruvate Kinase (LmPK); purified LmPK, Kinase-Glo ATP luminescence, 1 h; Potency, µM (titrated, usually from 57.5 µM), usual class: inhibitors; 0.37% of 290,000 active; AID 1721, 2009
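Purified LmPK (0.1 nM) converted ADP (0.1 mM) to ATP with PEP (0.5 mM) in imidazole buffer pH 7.2 with KCl and MgCl2, 1 h at room temperature. ATP was read by Kinase-Glo luminescence; data normalized to uninhibited and no-enzyme controls.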
NS1 inh: qHTS Assay for Inhibitors of Influenza NS1 Protein Function; Potency, µM (series often up to 46.1 µM); 0.4% of 270,000 active; calls by dose curve; note: actives are rising curves; nearly all actives have a fitted effect of over 50% in size
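In this qHTS, NS1 from influenza A is expressed in budding yeast, where it slows growth. Cells are switched from glucose to 2% galactose medium (pH 6.0, -URA), treated with compound, and growth recovery is read at OD600.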
Giardia FBPA inh: qHTS Assay for Inhibitors of Fructose-1,6-bisphosphate Aldolase from Giardia Lamblia. A8B2U2. purified Giardia FBPA. Potency, µM (top dose mostly 59.6 µM), most hits filed as inhibitors. 0.71% of 290,000 active. AID 2451, 2010; note: nearly all actives have a fitted effect of over 55% in size
Target sequence (A8B2U2 whole entry, looked up): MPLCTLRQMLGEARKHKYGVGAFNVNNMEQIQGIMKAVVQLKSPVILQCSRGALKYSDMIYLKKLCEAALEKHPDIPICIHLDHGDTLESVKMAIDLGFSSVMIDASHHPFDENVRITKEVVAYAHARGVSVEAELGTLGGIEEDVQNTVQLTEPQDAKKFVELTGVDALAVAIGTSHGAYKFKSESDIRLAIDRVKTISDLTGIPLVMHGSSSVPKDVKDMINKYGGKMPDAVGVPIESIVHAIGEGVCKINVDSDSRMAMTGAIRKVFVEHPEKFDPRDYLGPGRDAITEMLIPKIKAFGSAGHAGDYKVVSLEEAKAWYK
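40 nM FBPA preincubated 10 min at RT with compound (up to 57.5 uM final), then substrate plus GAPDH/TPI/NAD/arsenate coupling and diaphorase/resazurin added. Fluorescence read after 20 min at RT, 525/598 nm.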
Of the large screens only hits and unclear results are named; the others gave an inactive call. Sampled rows, rich in hits. Any-hit rate of the full collection: about 14%. Unless noted, calls come from the whole dose curve; as a rule, active = well fitted curve in the direction sought with a large enough effect; inconclusive = small, poorly fitted or top-dose-only effect, or another doubt; inactive = no such curve, though single readings can be large; an effect the other way counts as inactive or inconclusive.

CCCC[C@@H]1C[C@H]1C(NC(=O)c1ccccc1)c1ccc(-c2ccccc2)cc1 (some centres undefined)	none (no result: Shiga toxin inh, CHX counter, LmPK inh, NS1 inh)
c1ccc(COc2cccc(CN3CCc4ccccc4C3)c2)cc1	Shiga toxin inh 105.1, CHX counter 40.8
O=C(O)C1C2CCCCC2=C2CCCCC2C1C(=O)c1ccccc1 (centres undefined)	none
CC(=O)Nc1nc(-c2ccccc2)ns1	Shiga toxin inh 38.1, CHX counter 23.3
COc1ccc(NC(=O)Nc2cccc3ccccc23)cc1OC	none (no result: Giardia FBPA inh)
O=C(NCCCc1ccccc1)c1ccc([N+](=O)[O-])cc1Cl	Shiga toxin inh 29, CHX counter 29
Cc1ccc(S(=O)(=O)N2CCN(C(=O)NCc3ccc(F)cc3)CC2)c(C)c1	none
CCOc1ccc(-c2nnc(-c3ccco3)o2)cc1OCC	Shiga toxin inh 88.0, CHX counter 46.3
COc1c(C(=O)Nc2ccc(Cc3ccncc3)cc2)ccc2ccccc12	Shiga toxin inh 96, CHX counter 20
COCCCNC(=O)COc1ccc(Cl)c(C)c1	CHX counter 18
O=C(c1scc2c1CCCC2)N1CCCCC1	none
O=C(Cc1ccc(-c2ccccc2)cc1)NNC(=S)NCc1ccco1	Shiga toxin inh 56 (no result: NS1 inh)
COc1ccc(Br)c(C(=O)OCc2cc(=O)oc3cc(C)ccc23)c1	none
CCOC(=O)C1CCN(CC(O)COC(CC)c2ccccc2)CC1 (centres undefined)	none
O=C(O)c1cc(N/N=C/c2c(O)ccc3ccccc23)ccc1Cl	Shiga toxin inh 160.1, CHX counter 63.4, Giardia FBPA inh inconclusive
Cc1cc(Cl)ccc1OC(C)C(=O)O (centres undefined)	none
Cc1ncc(/C=C2\C(=O)Nc3ccccc32)[nH]1	Shiga toxin inh 40, CHX counter 26
CC(C)C(=O)Nc1cccc(-c2cnc3ccccc3n2)c1	CHX counter 21.4
Cc1cccc(/C(N)=N/OC(=O)c2ccncc2)c1	Shiga toxin inh 68, CHX counter 46, LmPK inh inconclusive (no result: Giardia FBPA inh)
CCOc1ccc(N2CC(C(=O)Nc3ccc4c(c3)OCCO4)CC2=O)cc1 (centres undefined)	Shiga toxin inh 62.2, CHX counter 49.8 (no result: Giardia FBPA inh)
C=CCS(=O)(=O)N1CCCC(Cc2ccccc2C)(C(=O)OCC)C1 (centres undefined)	none
Cc1[nH][nH]c(=O)c1C(c1ccc(-c2ccc(Cl)cc2Cl)o1)c1c(C)[nH][nH]c1=O	Giardia FBPA inh 12.6µM
C#CC[N+]1(CC#Cc2ccccc2)CCOCC1	CHX counter 16
On1c(-c2ccccc2)nc2ccc(Cl)cc21	Shiga toxin inh 84
CCOC(=O)[C@@H]1[C@H]2COc3cc(OC)ccc3[C@@H]2N2C(=O)N(c3cccc(Cl)c3)C(=O)[C@@]12C	none
COc1cc(NC(=O)CSc2nc3c(c(=O)n(C)c(=O)n3C)n2C)cc(OC)c1	none
CC(C)NC(=O)N1CC[C@@]2(CCCN(S(=O)(=O)c3ccccc3)C2)C1	none (no result: Shiga toxin inh, CHX counter, LmPK inh, NS1 inh)
O=C(NC(=S)N1CCc2ccccc21)c1ccccc1Br	Shiga toxin inh 96, CHX counter 25
CCCCCCNc1nc(-c2ccc(OC)cc2)c(CCC(=O)O)s1	none
CCOC(=O)c1ccc(NC(=O)Nc2ncccc2C)cc1	none
COc1cccc(NC(=O)c2csc3c2CCCC3)c1	Shiga toxin inh 104.1, CHX counter 40.4
O=C(Nc1ccccc1C(=O)O)c1cccc(S(=O)(=O)Nc2ccc(Br)cc2)c1	none
Cc1cc(C)nc(SCC(=O)N/N=C\C(Br)=C\c2ccccc2)n1	none
CCc1cc2c(=O)n(Cc3ccco3)c(SCc3c(C)noc3C)nc2s1	Shiga toxin inh 42, CHX counter 12
COc1ccc(CCNC(=S)Nc2cccc(C)c2)cc1	none
CN1CCc2c(sc3c2C(=O)NC(c2cccs2)N3)C1 (centres undefined)	Shiga toxin inh 35.1, CHX counter 33.6, Giardia FBPA inh inconclusive
O=[N+]([O-])c1ccc(S(=O)(=O)Nc2nc(-c3ccccc3)cs2)cc1	Giardia FBPA inh inconclusive
Cc1ccc(Nc2nnc(SCC(=O)Nc3cccnc3Cl)s2)cc1C	Shiga toxin inh 52, CHX counter 27
COc1cccc(C(=O)Nc2cc(C)ccc2NC(=O)COc2ccccc2)c1	none
COc1ccc(NC(=O)/C(C#N)=C\c2ccc(N3CCOCC3)o2)cc1	CHX counter 24
CCOC(=O)c1sc(NC(C)=O)cc1C	none

Screening data deposited in PubChem by National Center for Advancing Translational Sciences (NCATS).
